Experimental data: PubChem BioAssay AID2314 (National Center for Advancing Translational Sciences (NCATS), 2010)
In all, about 300,000 compounds went through this assay and about 37,000 (12%) were called active. The full list was thinned out, with actives kept by preference. Values without a mark were called inactive. No stated cut-off is given here; in the data, active means max response mostly above about 13% (no sharp cut-off); inactive means mostly below about 14%.

experiment: Cycloheximide Counterscreen for Small Molecule Inhibitors of Shiga Toxin; settings: cell reporter, cycloheximide protein synthesis inhibition counterscreen; active compounds read high; further: read at 38.3 µM for the half of the compounds with a filed dose; 0% is about no effect

SMILES | max response
CN(C(=O)COc1ccccc1)c1nnc(-c2ccncc2)s1 | -3.07%
CC(NC(=O)CCCC1CCCCC1)c1ccc(S(N)(=O)=O)cc1 (stereo not drawn) | -1.75%
O=C(NNS(=O)(=O)c1ccccc1)c1cnn(-c2ccc(Cl)cc2)c1C(F)(F)F | 1.19%
COc1ccc(-c2nc(CCNC(=O)c3ccc(Br)o3)cs2)cc1 | 13.1%
CCOc1ccc(/C=N/OCC(=O)NCc2cccs2)cc1 | -5.69%
Fc1ccc(CNCc2ccc(Br)cc2)cc1 | 2.17%
COc1cc(C(=O)N[C@@H](C)C(=O)NCc2ccco2)cc(OC)c1OC | -1.35%
Cc1ccc(NC2CCCN(C(=O)CCC3(C)CC3)C2)cc1C (stereo not drawn) | 10.8%
O=CN1CCN(C(=O)c2ccc3c(c2)OCO3)CC1 | 16.1%
COc1ccc(/C=N\NC(=O)c2sc(N)nc2C)cc1OC | 16.4% (active)
O=C(Cc1cccs1)Nc1nnc(SCc2ccc(F)cc2)s1 | -3.78%
COc1ccc2c(c1)C(=C(C#N)C#N)C(=O)N2CCc1ccccc1 | 13.7% (active)
Cc1cccc(NS(=O)(=O)c2ccc(C(=O)NCC(C)(C)N3CCOCC3)cc2)c1C | -1.4%
CC(=O)N1CCN(C(=O)C2(NC(=O)Nc3ccc(C)cc3)CCCCC2)CC1 | 6.9%
CC(C)N(C(=O)Cn1cc(S(=O)(=O)CC(=O)N2CCOCC2)c2ccccc21)C(C)C | 2.9%
C/C(=N\Nc1nc2ccccc2[nH]1)c1cccs1 | 36.7% (active)
CCc1c(O)nc(SCC(=O)N2CCCCC2)n(-c2ccccc2C)c1=O | -1.43%
CCOC(=O)C(C(=O)OCC)C(C#N)c1ccccc1 (stereo not drawn) | -1.71%
C=CCn1c(C2CC(=O)N(c3ccc(C)cc3)C2)nc2ccccc21 (stereo not drawn) | -5.17%
CN(C)c1nc(N)nc(CSc2nnnn2-c2cccc3ccccc23)n1 | -1%
CCOC(=O)C1CCCN(Cc2nc(N)nc(Nc3ccc(C)cc3)n2)C1 (stereo not drawn) | 0.836%
COc1ccc(NS(=O)(=O)c2ccc3oc(SCC(N)=O)nc3c2)cc1 | -2.16%
O=C(COC(=O)c1c2c(nc3ccccc13)/C(=C\c1cccs1)CCC2)Nc1ccccc1Cl | 10.2%
COC(=O)c1ccc(COC(=O)c2cnc(Cl)c(Cl)c2)cc1 | 34.6% (active)
COc1ccc(S(=O)(=O)N2CCCC(C(=O)Nc3ccc(NC(=O)c4ccccn4)cc3)C2)cc1 (stereo not drawn) | 40.2% (active)
C/C(=N\Nc1ccc([N+](=O)[O-])cc1)c1ccc(-n2nncc2C(C)(C)C)cc1 | -3.73%
OC(COc1ccc2ccccc2c1)Cn1cncn1 (stereo not drawn) | 8.69%
Cc1cc2oc(=O)cc(-c3ccccc3)c2c(C)c1-c1ccc(OC(F)(F)F)cc1 | 17.1%
